Only some compounds are listed: those with a hit (about 3.4% of all), similar ones and a draw of the others.
esBAF inh: Bmi1 luciferase reporter increase in mESCs, primary screen, esBAF inhibitor project, mouse ES cells, Bmi1 luciferase knock-in, single point; 24 h; 100% = twice the neutral-well signal; reporter increase, % at 12.5 µM; 2% of 350,000 active; AID 602393, 2012; in the data active means activation above about 40%; inconclusive means no clear call, values can overlap the other calls;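 further: 0% = median of the plate's neutral control wells and 100% = double that signal; a rise in the Bmi1 reporter signal indicates esBAF inhibition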
HIV Env fusion: inhibitors of HIV-1 Env-driven cell-cell fusion, primary screen, HeLa-JRFL effector, CEM21 target cells, luciferase; inhibition, % at 12.3 µM; AID 651610, 2012; 1.1% of 360,000 active;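 active means mean replicate inhibition score of at least 50 and every replicate individually at or above 50; inconclusive means only one of the two criteria met; inactive means mean below 50 and not all replicates reaching 50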;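 further: 0% = plate neutral controls and 100% = maraviroc near 300 nM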
Wnt act: Wnt/beta-catenin pathway activators, primary screen, cell-based, plate reader, single point. Wnt/beta-catenin reporter cell assay, activator. activation, % at 9.35 µM. 1.2% of 300,000 active; in the data active means activation above about 30%, passing the limit was not always enough; inconclusive means no clear call, values can overlap the other calls;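 further: 0% = neutral control wells and 100% = positive control wells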
MITF act: activators of MITF-driven TRPM1 promoter reporter, primary screen, cell-based, SK-MEL-5, luciferase, single point. SK-MEL-5 TRPM1-promoter luciferase, 24 h; % of positive control, neutral wells = 0. activation, % at 12.5 µM. 0.75% of 300,000 active. AID 588334, 2011;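 active means mean activation of at least 80% with every replicate also reaching 80%; inconclusive means mean reaches 80% but some replicate falls short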;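 further: 0% = neutral control wells and 100% = parthenolide positive control wells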
miR-122 sensor: miR-122 Renilla sensor signal increase in Huh7, primary screen, miR-122 inhibitor project, cell-based, single point, plate reader | Huh7 miR-122 Renilla luciferase sensor, 48 h; neutral wells = 0, positive control = 100 | activation (reporter increase), % at 12.5 µM | 0.3% of 340,000 active | AID 602342, 2012;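 active means mean replicate activation score at least 90 and every replicate individually at or above 90; inconclusive means only one of the two criteria met; inactive means neither criterion met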;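 further: higher luciferase means less miR-122 activity so hits act as miR-122 inhibitors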
* hit, by the source's call; ? = inconclusive; · = no result given; [ ] = remark or other dose.

SMILES	esBAF inh	HIV Env fusion	Wnt act	MITF act	miR-122 sensor
COn1c(SCC(N)=O)nc2ccccc2c1=O	5	·	·	-10	7
COc1ccc(-c2cc(=O)oc3c(C)c(OCC(=O)N(C)C)ccc23)cc1	-1	21	0	4	-7
C[C@@H]1CN([C@H](C)CO)C(=O)c2cc(NC(=O)Nc3ccccc3)ccc2O[C@H]1CN(C)C(=O)Nc1ccc2c(c1)OCO2	-5	-4[16.7 µM]	·	·	0[16.7 µM]
Fc1ccc(-n2nnc(-c3cccnc3Cl)n2)cc1	-2	-158	17	65	-1
COC(=O)[C@]12C[C@H](CC(=O)NCc3cccc(C(F)(F)F)c3)C(=O)N(CCC3=CCCCC3)C1=C[C@H](C(C)(C)C)O[C@@H]2C	·	101*	-17	·	·
O=C(/C=C/c1ccccc1Cl)N1CCOCC1	38	6	2	·	-4
CCCOc1c(Br)cc(C2C3=C(CCCC3=O)N(CC)C3=C2C(=O)CCC3)cc1OC	44*	-7	-4	4	?
Cc1ccc(C(=O)CCC2CCCC2=O)cc1 (centres undefined)	57*	·	·	33	-6
CC(CC(=O)Nc1nc2ccccc2[nH]1)n1ccnc1 (centres undefined)	-6	-7	-1	-8	-1
CCCCc1nc2cc(C(=O)N3CCCC(COC)C3)ccc2o1 (centres undefined)	63*	-34	22	63	-6
CN1CCN(C(=O)C[C@H]2C=C[C@H](NC(=O)Cc3ccccn3)[C@H](CO)O2)CC1	0	4[16.7 µM]	·	·	3[16.7 µM]
CC(=O)Nc1ccc(S(=O)(=O)Nc2cccc(-c3csc(C)n3)c2)cc1	12	5	0	-12	283*
C=CCn1c(SCc2ccc3c(c2)OCO3)nc2scc(-c3ccco3)c2c1=O	9	-64	·	·	-4
Cc1cc(C(=O)COC(=O)c2ccc(O)cc2O)c(C)n1C(C)C	61*	·	53*	85*	·
CCC(=O)Nc1cccc(NC(=S)NC(=O)c2ccc(C)cc2)c1	96*	-37	-8	47	3
Fc1ccc(/C=N/Nc2cc(N3CCOCC3)ncn2)cc1	9	16	26	77	-7
Nc1nc(-c2ccc3ccccc3c2)cs1	·	-46	17	?	·
Cn1cnc2cc(NC(=O)COc3ccccc3)ccc21	43*	-31	12	66	-6
Cc1ccc(NC(=O)Nc2ccc3c(c2)OCO3)cc1F	·	·	0	126*	6
CN(C)S(=O)(=O)Oc1cccc(C(=O)Nc2ccc(Cl)c(Cl)c2)c1	72*	35	·	33	-3
COc1cc(C2CC(c3cccs3)=NN2C(=O)CCl)ccc1OC(F)F (centres undefined)	5	19	14	-65	1
CC(=O)N1[C@@H](CO)[C@@H]2c3ccccc3N(S(=O)(=O)c3ccc(F)cc3)C[C@@H]21	-4	·	·	·	-14[16.7 µM]
Cc1ccc(-n2ncc3c(N4CCN(c5ccccc5)CC4)ncnc32)c(C)c1	16	90*	·	·	-15
CCc1cccc(NC(=O)O[C@H]2[C@H](OC(=O)Nc3ccc4c(c3)OCO4)[C@@H](OC(=O)Nc3ccc4c(c3)OCO4)[C@@H](OC)O[C@@H]2CO)c1	·	3[16.7 µM]	·	·	·
CSc1nc2ccc(NC(=O)c3ccc(Cl)s3)cc2s1	50*	-186	26	·	0
CC(=O)Nc1ccc(/C=C/c2nc(-c3ccccc3O)n[nH]2)cc1	73*	-46	18	58	·
CO[C@@H]1CN(C)C(=O)c2ccc(NC(=O)c3cnccn3)cc2OC[C@@H](C)N(C)C[C@H]1C	-4	0[16.7 µM]	·	·	-9[16.7 µM]
c1cc2cc(CNc3nc(NCC4CC4)nc4ccsc34)ccc2o1	-11	80*	-2	·	-12
CC1CCCCN1C(=O)CSc1nnc(-c2ccc(Cl)s2)o1 (centres undefined)	63*	·	·	72	-6
COCC#Cc1ccc2c(c1)O[C@H](CN(C)CC1CCOCC1)[C@@H](C)CN([C@@H](C)CO)S2(=O)=O	0	-23[16.7 µM]	·	·	-7[16.7 µM]
